The whole screen tested about 48,000 compounds, of which about 13,000 (27%) showed an effect of 50% or more. Some of the results follow.
Tested on: Wolbachia pipientis
Test: Anti-Wolbachia Cell-Based Screen
Format: functional
Design: scale not given: in the data most compounds retested in dose-response had high values
Details: 5 µM

Row | Structure (SMILES) | Percent Effect [%]
1 | CCOC[C@@H]1CC[C@H]2[C@H](CCN2C(=O)c2ccncc2F)O1 | 103.3
2 | CCOc1ccc(Cl)cc1C(C(=O)O)N1CCOCC1 (stereo not drawn) | -18.5
3 | CCC1CN(CC(=O)Nc2sccc2C#N)CCO1 (stereo not drawn) | -10.74
4 | O=C(O)C(=O)O.c1csc(CN2CC(c3nc(-c4cnccn4)no3)C2)c1 | 14.88
5 | Cc1noc(C)c1CCNc1nccc(CCC(F)(F)F)n1 | 1.118
6 | Cc1nnc(N2CCOC(C)(C(=O)N(C)C)C2)c2ccccc12 (stereo not drawn) | 78.63
7 | O=C(O)C(F)(F)F.O=C([C@@H]1COC[C@H]2CN(c3ccncn3)C[C@H]21)N1CCCCO1 | -6.047
8 | O=C(NCc1ccccn1)NC1CCOc2ccccc21 (stereo not drawn) | 10.12
9 | CCOc1ncccc1NC(=O)NC1CCN(c2ncccn2)CC1 | 128.6
10 | CN(Cc1ccco1)C1CCC12CCN(C(=O)c1ccncc1)CC2 (stereo not drawn) | -36.28
11 | Cn1cc(CNC2CCCN(Cc3noc(C4CC4)n3)C2)cn1 (stereo not drawn) | -8.767
12 | CCCN1CCN(C(=O)CCn2nc(C(F)(F)F)c(Br)c2C)CC1 | 94.07
13 | COCC1CN(C(=O)Cc2ccccn2)Cc2ncn(C)c21 (stereo not drawn) | -6.541
14 | O=C(O)C(F)(F)F.O=C(O)C(F)(F)F.O=C(O)CN1CCC(F)(F)C2(CCN(c3ccccc3)C2)C1 (stereo not drawn) | -5.23
15 | Cc1cc(CN2CC[C@H]3[C@H]2CCN3CC(=O)N(C)C)oc1C.O=C(O)C(F)(F)F.O=C(O)C(F)(F)F | -40.85
16 | Cc1cnn(C2CN(CC(=O)Nc3cccnc3)C2)c1 | -2.546
17 | COc1ccc(F)cc1C(=O)Nc1nnc(C)s1 | 1.67
18 | CC(=O)Nc1ccc(/C=C/c2ncc(C(=O)O)s2)cc1 | 35.4
19 | O=C(Cc1ccc2c(c1)OCCO2)NCCc1nnc2n1CCC2 | -0.3257
20 | Cc1ccccc1CN(CCN(C)C)Cc1ncc[nH]1 | -7.334
21 | COc1c(C2CCCN2C(=O)c2cc(C)on2)c(C)nn1C (stereo not drawn) | 99.28

Row | Structure (SMILES) | Percent Effect [%]
22 | CCC(C(=O)NCc1ccncc1)N(c1cccc(Cl)c1)S(C)(=O)=O (stereo not drawn) | -1.901
23 | CN(C)CC1COCCN1C(=O)c1ccccc1C(=O)c1ccccc1.O=CO (stereo not drawn) | -10.61
24 | Cc1cnn(CC2CN(Cc3nc4ccccc4c(=O)[nH]3)CCO2)c1 (stereo not drawn) | 128.5
25 | Cc1noc([C@]23COC[C@H]2CN(S(=O)(=O)C2CC2)C3)n1 | 7.077
26 | O=C(c1ccncc1)N1CCC2(COc3ncccc3S(=O)(=O)N2)C1 (stereo not drawn) | 101.3
27 | O=C(COCc1ccccc1)N1CCN(c2ccc(Cl)cn2)CC1 | 1.398
28 | Cc1cccc2[nH]c(C3CCN(C(=O)c4ccnn4C)CC3)nc12 | 1.136
29 | CCOc1cccc(C2CC(=O)NCc3nc(N)sc32)c1 (stereo not drawn) | 2.31
30 | Cc1[nH]c2ccccc2c1CCNc1ncnc2c1CCNCC2 | -9.659
31 | CNS(=O)(=O)CC(=O)N(C1CC1)C1Cc2ccccc2C1 | 0.4054
32 | O=C(c1ccc[nH]1)N1CCN(C(c2ccccc2)C(F)(F)F)CC1 (stereo not drawn) | -1.01
33 | CC(C)(O)CCc1ccc(C(=O)NCCC2CCOC2)cc1 (stereo not drawn) | -23.58
34 | O=C(O)C(F)(F)F.O=C(c1cnc2ccccc2c1)N1CCC2(CCN2c2ncccn2)C1 (stereo not drawn) | 69.16
35 | CC(c1ccccc1)N(C)CC(=O)NCCC#N (stereo not drawn) | 10.46
36 | CC(C)C(=O)N1CCN(Cc2ccccn2)CC2(CC(=O)N(C)C2)C1.O=C(O)C(F)(F)F.O=C(O)C(F)(F)F (stereo not drawn) | 98.24
37 | Cc1ccccc1SC1CCN(C(=O)[C@H]2[C@@H]3CNC[C@@H]32)CC1 | -39.6
38 | COc1cccc2cc(CNCc3ccnc(N4CCCCC4)c3)oc12 | 98.43
39 | CCc1ncc2c(n1)CN(Cc1nnc(C)o1)CC2 | 12.23
40 | O=C(O)c1cccnc1CN1CCCCC1CCc1cccc(O)c1 (stereo not drawn) | 117.3
41 | CC(C)N(Cc1cccnc1)C(=O)CSc1ccc(C#N)cc1 | -11.42
42 | CN(Cc1cnccn1)C(=O)c1ccc(CSc2nnc[nH]2)o1 | -27.79

Row | Structure (SMILES) | Percent Effect [%]
43 | COc1nc2ccn(CCc3cnccn3)c(=O)c2cc1C#N | -4.634
44 | COc1cc(N(C)CCC(O)c2ccccc2)ncn1 (stereo not drawn) | 13.13
45 | CCN1CC[C@@]2(C(=O)N3CCOCC3)CCN(C(=O)NC)CC[C@@H]12.O=C(O)C(F)(F)F | -38.24
46 | Nc1cc(C(=O)NCC2CCN(Cc3cccc(O)c3)C2)ccn1 (stereo not drawn) | -106.2
47 | CC(=O)N[C@@H]1CN(C2CCN(c3ccccc3F)CC2)C[C@H]1C(C)C | 33.97
48 | CC(C)Cc1noc(CN(C)C(=O)C2COc3ccccc3C2)n1 (stereo not drawn) | -0.9273
49 | Cc1ncc2c(n1)CCCC2NC(=O)c1ccc(Cn2cccn2)cc1 (stereo not drawn) | 102.9
50 | COc1c(CNC2CCN(c3ncccn3)CC2)c(C)nn1C | 109.2
51 | O=C(O)C(F)(F)F.c1cnc(N2CCO[C@H]3CN(Cc4c[nH]cn4)C[C@H]32)cn1 | 2.338
52 | Cc1ccc(N2CCCC(c3[nH]ncc3Cc3ccccc3)C2)nn1 (stereo not drawn) | 26.61
53 | c1cncc(C2=NOC3(CCN(Cc4c[nH]c5ccccc45)CC3)C2)c1 | 119
54 | Cn1cc(S(=O)(=O)NC(=O)C2(c3ccccc3)CCC2)cn1 | -6.386
55 | CC(SCCS(C)(=O)=O)c1nc(Cc2ccc(F)cc2)no1 (stereo not drawn) | -13.13
56 | CN1CCCC1CNC(=O)CCCOCc1ccccc1 (stereo not drawn) | -8.407
57 | CCN1Cc2nc(OC)c(CNC(=O)CCC3CCCC3)cc2C1=O | 102.4
58 | CCC(=O)NC1CCCN(C(=O)Nc2cc(-c3ccccc3)on2)C1 (stereo not drawn) | -16.23
59 | O=C1Nc2ccccc2CNC12CCN(CC1CCCC1)CC2 | 118.7
60 | CC1=CC(C)(C)N(CN2C(=O)c3ccccc3C2=O)c2ccc(C)cc21 | -18.46
61 | Cc1nccn1Cc1cccc(CNC(=O)c2ccn(C)c(=O)c2)c1 | 4.832
62 | O=C(CSc1ccc2c(c1)OCCO2)NS(=O)(=O)c1ccccc1 | -10.89
63 | CC(=O)c1ccc(NC(=O)NC(C)c2ccc3c(c2)CC(=O)N3)cc1 (stereo not drawn) | 0.8032

From ChEMBL document CHEMBL3988442, “University of Dundee, Small-Polar-MMV Screening Library” (2021)
